Sampled rows, rich in hits. Any-hit rate of the full collection: about 2.1%.
D2 ag-1: D2 dopamine receptor (human) agonism; activation, % at 2 µM; HEK293 T-REx D2 cells, calcium flux agonist mode; 340,000 compounds, 0.53% hits; P14416; AID 485358;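 active = activation over 3 SD above normal in the single-dose calcium agonist read, cut at about 30% in these data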; also: 0% is about no effect
Target sequence (P14416 whole entry, looked up): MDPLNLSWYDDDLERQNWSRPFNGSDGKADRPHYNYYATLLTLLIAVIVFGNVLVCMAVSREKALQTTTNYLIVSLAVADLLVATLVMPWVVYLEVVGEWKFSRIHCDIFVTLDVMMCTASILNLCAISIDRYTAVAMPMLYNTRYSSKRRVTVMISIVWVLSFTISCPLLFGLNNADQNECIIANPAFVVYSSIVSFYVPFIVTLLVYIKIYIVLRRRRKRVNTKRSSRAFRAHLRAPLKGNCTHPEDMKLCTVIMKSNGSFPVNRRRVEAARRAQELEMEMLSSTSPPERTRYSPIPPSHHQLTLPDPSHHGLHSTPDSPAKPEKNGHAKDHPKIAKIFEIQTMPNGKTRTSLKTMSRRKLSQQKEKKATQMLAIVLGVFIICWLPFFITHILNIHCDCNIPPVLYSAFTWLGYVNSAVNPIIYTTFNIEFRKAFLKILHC
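Calcium-flux readout, 1 cycle/sec over 180 s following compound pin transfer, in inducible HEK293 Trex D2 cells (force-coupled); dopamine controls included. Positive calcium responses during this window marked compounds as potential agonists.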
LDHA inh: blocks human lactate dehydrogenase A; P00338; purified LDHA, NADH/diaphorase-resazurin fluorescence; stronger effect = lower value; activity change, % (values are at about 110 or 230 µM); 480,000 compounds, 0.15% hits; AID 1347041; in the data active = activity change below about -30%; inconclusive = mostly about -25% to -30%;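 also: plate controls were DMSO wells for no effect and wells without enzyme for full effect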
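Human LDH5 at 2 nM final in Tris HCl pH 7.4 with 0.06 mM NADH and 0.2 mM pyruvate, reacted 5 minutes at room temperature. Remaining NADH coupled via diaphorase/resazurin; resorufin fluorescence read at 0 and 20 minutes, normalized to enzyme-free and DMSO wells.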
D2 PAM-1: positively modulates the human D2 dopamine receptor allosterically; HEK293 T-REx D2, calcium flux, EC20 dopamine potentiation; 340,000 compounds, 0.34% hits; potentiation, % at 10 µM; P14416;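 active = potentiation over 3 SD above the plate norm, cut at about 30% in these data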; also: 0% is about no effect
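Using a no-wash calcium dye in inducible, force-coupled HEK293 Trex cells expressing D2, we tracked fluorescence each second for 180 s after compound, then for 180 s after EC20 dopamine to detect augmented signalling.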
D2 antag: antagonists of human D2 dopamine receptor. P14416. HEK293 TREx D2 cells, calcium flux, dopamine EC80. inhibition, % at 10 µM. 340,000 compounds, 2% hits. AID 485344; in the data active = inhibition above about 30%; inactive = below that, where a call was filed; also: 0% is about no effect
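In this primary screen, negative modulation is detected by tracking calcium flux after an EC80 dopamine challenge in inducible HEK293 T-REx D2 cells preexposed to test compound for 180 s.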
D2 PAM-2: positive allosteric modulators of human D2 dopamine receptor | P14416 | DiscoveRx D2 beta-arrestin cells, luminescence, 90 min; 100% = 57 uM dopamine signal | potentiation, % (no concentration beside the values) | 360,000 compounds, 0.23% hits; in the data active = potentiation above about 50%; inconclusive = mostly about 30% to 49%
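PathHunter D2 cells, attached overnight at 37 deg C, received compound in DMSO plus dopamine at EC20 (50 nM final) for 90 min at 37 deg C. Beta-arrestin recruitment was read as luminescence after 1 h with detection reagent at ambient temperature.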
D2 ag-2: human D2 receptor agonism in beta-arrestin assay; P14416; DiscoveRx PathHunter D2 beta-arrestin, luminescence, 90 min; 100% = 57 uM dopamine signal; activation, % (no concentration beside the values); 360,000 compounds, 0.084% hits; in the data active = activation above about 40%; inconclusive = between about 15% and that limit
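DiscoveRx PathHunter D2 beta-arrestin cells (2,100/well) attached overnight, then compound-stimulated 90 min at 37 C in HBSS/10 mM HEPES/0.1% Tween-20 buffer; beta-galactosidase complementation read by luminescence after 1 h at ambient temperature. Dopamine 57 uM final (EC100) as control.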
* = called active by the depositor; ? = inconclusive; · = no result shown.

SMILES	D2 ag-1	LDHA inh	D2 PAM-1	D2 antag	D2 PAM-2	D2 ag-2
CSC1=N/C(=C\c2ccc(-c3ccc(Cl)cc3)o2)C(=O)S1	·	2	·	·	·	·
NC1=C(Cl)C(=O)c2ccccc2C1=O	·	5	·	·	51*	10
COC(=O)c1cc(NC(=O)CC2SCCNC2=O)cc(C(=O)OC)c1 (stereo not drawn)	0	-4	3	35*	-1	4
CCCOc1ccc(CNc2ccc(Oc3ccccc3)cc2)cc1	·	-1	·	·	·	·
CC1CCC2(CC1)NC(=O)N(NC(=O)c1cccc(N(C)C)c1)C2=O (stereo not drawn)	0	1	-9	33*	-1	2
O=C1S/C(=C\c2ccc(N3CCOCC3)o2)C(=O)N1c1ccccc1	31*	24	5	4	0	1
COc1ccc(C(=O)COC(=O)CCC(=O)c2ccc3c(c2)OCCO3)cc1	·	12	·	·	·	·
Cc1ccc2[nH]c3c(c2c1)CCN(C)C3	1	2	-16	34*	-5	-5
CCOC(=O)/C=c1\s/c(=C\c2ccc3c(c2)OCCO3)c(=O)n1CC(=O)NCC1CCCO1 (stereo not drawn)	0	-6	-4	55*	-8	-2
Cc1cccc2sc(NC(=O)NC3CC(=O)N(c4ccc5c(c4)OCCO5)C3)nc12 (stereo not drawn)	·	-12	·	·	·	·
O=C(Cc1cccs1)NCCCc1ccccc1	0	-4	-12	69*	13	3
CN(C)CC(O)COc1ccc(-c2ccc(C#N)cc2)cc1 (stereo not drawn)	-1	·	4	9	·	·
COc1ccccc1C(=O)Nc1ccnn1C1CCN(Cc2csc(C(C)=O)c2)CC1	1	-3	-1	32*	-28	-2
COc1ccc(C(=O)N/C(=C\c2ccc(-c3cccc(C(F)(F)F)c3)o2)C(=O)NC(C)C)cc1	·	-2	·	·	·	·
COc1ccc(NC(=O)CN(C)C(=O)c2oc3ccccc3c2C)cc1	-1	0	-3	31*	-3	-1
Cc1nc(SCC(=O)Nc2cccc(Cl)c2)n[nH]1	0	-3	30*	-14	-6	-3
CCN1CCCC1CNC(=O)c1cc([N+](=O)[O-])c(N(C)C)cc1OC (stereo not drawn)	0	1	-38	75*	-4	-4
CCOC(=O)C1CCN(Cc2cc(=O)oc3cc(C)c(O)cc23)CC1	·	12	·	·	·	·
CCOC(=O)c1c(C)oc2c1c(/C=N/c1ccccn1)c(O)c1ccccc12	·	12	·	·	·	·
Cc1c(CC(=O)NCc2ccc(Cl)cc2)c(=O)oc2c(C)c(O)ccc12	·	10	·	·	·	·
O=C(Nc1ccc(-c2ccc3nncn3n2)cc1)C1CCCC1	0	1	5	9	2	2
O=C(Nc1cc(Cl)ccc1Cl)c1cc([N+](=O)[O-])cc(Br)c1O	·	-54*	·	·	·	·
Cc1c(-c2ccccc2)no[n+]1[O-]	·	-13	·	·	·	·
CCc1cc2c(cc3c(=O)n(CC(=O)NCCCN4CCCCCC4)nc(CC)n32)s1	-1	1	-21	33*	-1	-6
N=c1nc(-c2ccccc2)n(-c2ccccc2)s1	·	-71*	·	·	·	·
SMILES	D2 ag-1	LDHA inh	D2 PAM-1	D2 antag	D2 PAM-2	D2 ag-2
CCN1C(=O)c2ccccc2S(=O)c2ccc(C(=O)NCc3ccc(OC)cc3)cc21 (stereo not drawn)	-1	-9	-22	81*	-3	0
CCc1nnc(NC(=O)CSc2nnc(-c3ccco3)n2CC)s1	-1	-3	-2	-12	-10	1
CCOc1ccc(NC(=O)CN(C)C(=O)CC2CCCCC2)cc1OCC	0	-1	-11	3	-1	3
CNc1oc(/C=C/c2ccc(OC)c(OC)c2)nc1C#N	·	3	·	·	·	·
Cc1c(C(Nc2ccccn2)c2ccc(Cl)cc2)c(=O)n(-c2ccccc2)n1C (stereo not drawn)	0	3	26	0	7	1
Cn1cccc1-c1cc(C(=O)N/N=C/c2ccccc2Cl)[nH]n1	0	-3	-25	88*	-28	1
O=C(Nc1ccc(F)cc1)c1cccc(N2C(=O)C3C4C=CC(C5CC45)C3C2=O)c1 (stereo not drawn)	0	0	9	-5	-5	1
CC1CCN(c2c([N+](=O)[O-])nn(-c3ccc4c(c3)OCCO4)[n+]2[O-])CC1	0	7	1	-2	75*	10
CCN(CC)CCNCc1sccc1C	·	-8	·	·	·	·
NC(=O)C1CCN(Cc2ccc(C(F)(F)F)cc2)CC1	·	-4	·	·	·	·
COc1ccc(CN2CCC(n3nccc3NC(=O)c3ccc4c(c3)OCO4)CC2)cc1C	1	-1	-12	45*	-32	2
Cc1ccc(SCCC(=O)NCCC(C)C)cc1	·	1	·	·	·	·
Cc1cc(=O)oc2cc(OCC(=O)NCc3ccco3)ccc12	0	-6	35*	0	2	2
CCCn1c(SCC(=O)c2ccc3c(c2)OCCO3)nc2c1c(=O)n(C)c(=O)n2C	1	-4	21	31*	2	0
Nc1cccc(OC2CCCC2)c1	·	8	·	·	·	·
CCCNc1nc2c(c(=O)n(C)c(=O)n2C)n1Cc1ccc(Br)cc1	·	0	·	·	·	·
CCOc1ccccc1OCCOCCN1CCN(Cc2ccccc2)CC1	0	-31*	-21	-15	-24	0
COc1cc2nc(Nc3ccc(C)c(C)c3)nc(N)c2cc1OC	-1	-3	5	30*	-12	-3
CC(=O)NC(c1cc(Cl)c2cccnc2c1O)C(C)C (stereo not drawn)	0	17	-14	-7	·	·
COCCCNC(=O)c1cc2c(=O)n3cccc(C)c3nc2n(C(C)C)c1=N	1	-1	6	34*	22	-2
CC1CCc2nc3sc4c(c3c(-c3ccc(Cl)cc3)c2C1)CCC4 (stereo not drawn)	·	-2	·	·	·	·
O=C(Nc1nnc(-c2cccs2)o1)c1cccc(F)c1	·	1	·	·	-4	-3
COc1ccc(CNC(=O)CCc2c[nH]c3ccccc23)cc1	0	-12	-3	9	-7	-6
Cc1oc(-c2ccno2)cc1S(=O)(=O)Nc1cccc2ccccc12	·	6	·	·	·	·
CC1(C)CCN2CCC(C)(C)c3c(O)ccc1c32	34*	20	4	-2	2	4
Cc1nn(C)c(C)c1NC(=S)Nc1ccc(S(=O)(=O)Nc2ncccn2)cc1	1	2	1	31*	-3	0
N/C(=N\OC(=O)c1ccc(Cl)cc1[N+](=O)[O-])c1ccccn1	0	-8	9	0	7	63*

Compound activity: PubChem, National Center for Advancing Translational Sciences (NCATS)
